Laboratory results taken from the supplement of paper PMC10849652.
About 8,800 targets were measured; listed, in parts, are those with a hit and a random draw of the rest. About 0.5% of all pairs of compound and target were hits. Unmarked numbers belong to inactive results.

Columns and labels:
Test in all cases: log2 fold change, soluble protein after heating vs DMSO (PISA); higher = thermal stabilisation; K562 lysate, 10 uM; active = over 0.2 and 3.5 SD of the protein, either way, in both replicates (recomputed)
vemurafenib = compound: CCCS(=O)(=O)Nc1ccc(F)c(C(=O)c2c[nH]c3ncc(-c4ccc(Cl)cc4)cc23)c1F [vemurafenib]
Procedure, shortened: (§1)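 K562 pellets were dounce-homogenised in PBS pH 7.4 with 1 mM MgCl2, and the crude extract at 1 mg/mL protein was treated with 10 μM compound for 30 min. Aliquots were heated for 3 min across 48°C-58°C, pooled, and brought to 0.5% NP-40 at 4°C; soluble protein was the supernatant after 21,000xg for 90 min. Soluble protein was quantified by TMTpro 16plex LC-MS/MS with channel sums equalised, and reported as log2 fold change in thermal stability against DMSO controls, with values from duplicates.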

[1] = compound: CC[C@@H]1C(=O)N(C)c2cnc(Nc3ccc(C(=O)NC4CCN(C)CC4)cc3OC)nc2N1C1CCCC1
Procedure, shortened: as §1

[2] = compound: CCn1c(C(=O)N(C2CC2)C2CC2)cc2c3c(ncn3C)c(Nc3cc(C)n(C)n3)nc21
Procedure, shortened: as §1

[3] = compound: CCn1cc(-c2ccnc3[nH]c(-c4cccc(CN(C)C)c4)cc23)c(-c2ccc(NC(=O)N(C)C)cc2)n1
Procedure, shortened: as §1

[4] = compound: CN1CCC(CNc2ccc3ncc(-c4cccc(OC(F)(F)F)c4)n3n2)CC1
Procedure, shortened: as §1

saracatinib = compound: CN1CCN(CCOc2cc(OC3CCOCC3)c3c(Nc4c(Cl)ccc5c4OCO5)ncnc3c2)CC1 [saracatinib]
Procedure, shortened: as §1

sotrastaurin = compound: CN1CCN(c2nc(C3=C(c4c[nH]c5ccccc45)C(=O)NC3=O)c3ccccc3n2)CC1 [sotrastaurin]
Procedure, shortened: as §1

alvocidib = compound: CN1CC[C@H](c2c(O)cc(O)c3c(=O)cc(-c4ccccc4Cl)oc23)[C@H](O)C1 [alvocidib]
Procedure, shortened: as §1

Tubastatin A = compound: CN1CCc2c(c3ccccc3n2Cc2ccc(C(=O)NO)cc2)C1 [Tubastatin A]
Procedure, shortened: as §1

[5] = compound: CNC(=O)C1=CC=CC=C1NC2=NC(=NC=C2Cl)NC3=C(C=C(C=C3)N4CCOCC4)OC
Procedure, shortened: as §1

defactinib = compound: CNC(=O)c1ccc(Nc2ncc(C(F)(F)F)c(NCc3nccnc3N(C)S(C)(=O)=O)n2)cc1 [defactinib]
Procedure, shortened: as §1

[6] = compound: CNc1nc(-c2ccc3c(N)n[nH]c3c2)cc(N2C[C@@H](C(=O)NC3CCCCC3)CC[C@H]2C)n1
Procedure, shortened: as §1

encorafenib = compound: COC(=O)N[C@@H](C)CNc1nccc(-c2cn(C(C)C)nc2-c2cc(Cl)cc(NS(C)(=O)=O)c2F)n1 [encorafenib]
Procedure, shortened: as §1

[7] = compound: COC(=O)[C@H](CCSC)NC(=O)C1=C(C=C(C=C1)NC[C@H](CS)N)C2=CC=CC=C2
Procedure, shortened: as §1

alisertib = compound: COc1cc(Nc2ncc3c(n2)-c2ccc(Cl)cc2C(c2c(F)cccc2OC)=NC3)ccc1C(=O)O [alisertib]
Procedure, shortened: as §1

gefitinib = compound: COc1cc2ncnc(Nc3ccc(F)c(Cl)c3)c2cc1OCCCN1CCOCC1 [gefitinib]
Procedure, shortened: as §1

[8] = compound: CCCS(=O)(=O)Nc1ccc(F)c(C(=O)c2c[nH]c3ncc(Cl)cc23)c1F
Procedure, shortened: as §1

volasertib = compound: CC[C@@H]1C(=O)N(C)c2cnc(Nc3ccc(C(=O)N[C@H]4CC[C@H](N5CCN(CC6CC6)CC5)CC4)cc3OC)nc2N1C(C)C [volasertib]
Procedure, shortened: as §1

[9] = compound: COc1cc2nc(-c3cc(F)ccc3O)nc(N[C@@H]3CNC[C@H]3C(C)(C)O)c2cc1OC
Procedure, shortened: as §1

barasertib = compound: CCN(CCCOc1ccc2c(Nc3cc(CC(=O)Nc4cccc(F)c4)[nH]n3)ncnc2c1)CCOP(=O)(O)O [barasertib]
Procedure, shortened: as §1

## BBS7 (UniProt Q8IWZ6)
vemurafenib
  log2 fold change: 0.375
[1]
  log2 fold change: -0.082
[2]
  log2 fold change: 0.026
[3]
  log2 fold change: -0.255
[4]
  log2 fold change: 0.067
saracatinib
  log2 fold change: 0.217
sotrastaurin
  log2 fold change: 0.044
alvocidib
  log2 fold change: 0.027
Tubastatin A
  log2 fold change: -0.123
[5]
  log2 fold change: -0.028
defactinib
  log2 fold change: -0.212
[6]
  log2 fold change: -0.042
encorafenib
  log2 fold change: 0.024
[7]
  log2 fold change: 0.091
alisertib
  log2 fold change: 0.123
gefitinib
  log2 fold change: -0.016

## CDC25A (UniProt P30304)
[8]
  log2 fold change: 0.038
volasertib
  log2 fold change: -0.053
[2]
  log2 fold change: 0.033
saracatinib
  log2 fold change: -0.022
sotrastaurin
  log2 fold change: 0.092
Tubastatin A
  log2 fold change: -0.406 (active)
[5]
  log2 fold change: -0.121
[6]
  log2 fold change: 0.035
alisertib
  log2 fold change: 0.005
[9]
  log2 fold change: 0.019
gefitinib
  log2 fold change: -0.002

## BICRA (UniProt Q9NZM4)
UniProt Q9NZM4, sequence (Q9NZM4 whole entry, looked up): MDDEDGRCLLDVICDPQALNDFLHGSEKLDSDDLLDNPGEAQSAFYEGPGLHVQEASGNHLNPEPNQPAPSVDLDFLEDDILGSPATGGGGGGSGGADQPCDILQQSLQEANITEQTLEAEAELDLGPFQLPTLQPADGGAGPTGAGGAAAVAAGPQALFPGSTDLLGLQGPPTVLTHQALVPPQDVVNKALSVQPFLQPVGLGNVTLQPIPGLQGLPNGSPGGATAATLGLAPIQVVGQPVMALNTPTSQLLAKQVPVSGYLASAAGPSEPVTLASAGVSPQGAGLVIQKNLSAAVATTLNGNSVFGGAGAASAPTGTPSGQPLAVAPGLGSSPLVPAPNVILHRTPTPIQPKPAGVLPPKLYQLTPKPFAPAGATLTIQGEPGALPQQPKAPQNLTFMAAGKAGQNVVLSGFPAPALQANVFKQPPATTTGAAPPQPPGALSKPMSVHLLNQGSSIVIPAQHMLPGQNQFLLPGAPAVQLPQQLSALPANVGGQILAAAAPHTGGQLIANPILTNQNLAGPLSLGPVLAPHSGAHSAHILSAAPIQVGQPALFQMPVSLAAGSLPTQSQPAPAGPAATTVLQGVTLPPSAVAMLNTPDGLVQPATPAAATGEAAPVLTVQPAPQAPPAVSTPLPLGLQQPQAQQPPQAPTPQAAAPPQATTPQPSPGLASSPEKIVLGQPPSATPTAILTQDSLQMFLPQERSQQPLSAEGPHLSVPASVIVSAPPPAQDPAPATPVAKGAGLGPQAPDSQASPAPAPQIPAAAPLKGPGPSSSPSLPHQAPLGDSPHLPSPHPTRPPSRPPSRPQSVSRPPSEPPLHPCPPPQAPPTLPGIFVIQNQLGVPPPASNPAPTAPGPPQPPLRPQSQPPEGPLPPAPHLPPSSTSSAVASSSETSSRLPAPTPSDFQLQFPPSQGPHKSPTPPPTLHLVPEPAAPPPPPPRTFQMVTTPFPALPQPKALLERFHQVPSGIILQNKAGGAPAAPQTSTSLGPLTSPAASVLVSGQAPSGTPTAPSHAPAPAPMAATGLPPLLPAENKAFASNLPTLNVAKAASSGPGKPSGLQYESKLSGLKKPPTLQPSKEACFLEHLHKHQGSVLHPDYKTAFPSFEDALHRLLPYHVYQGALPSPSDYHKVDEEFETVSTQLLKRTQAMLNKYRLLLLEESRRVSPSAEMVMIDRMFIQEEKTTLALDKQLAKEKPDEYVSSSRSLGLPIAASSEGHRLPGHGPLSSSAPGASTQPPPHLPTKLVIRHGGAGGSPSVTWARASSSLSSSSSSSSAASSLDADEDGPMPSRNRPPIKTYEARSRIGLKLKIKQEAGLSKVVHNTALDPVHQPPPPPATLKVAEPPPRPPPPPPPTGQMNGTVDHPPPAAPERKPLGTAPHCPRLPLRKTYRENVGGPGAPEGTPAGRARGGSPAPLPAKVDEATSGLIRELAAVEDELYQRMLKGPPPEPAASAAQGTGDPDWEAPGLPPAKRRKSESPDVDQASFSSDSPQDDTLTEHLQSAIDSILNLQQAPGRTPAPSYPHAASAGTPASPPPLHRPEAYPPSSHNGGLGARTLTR
[8]
  log2 fold change: 0.055
barasertib
  log2 fold change: 0.165
volasertib
  log2 fold change: 0.036
[2]
  log2 fold change: -0.233
[3]
  log2 fold change: -0.133
[4]
  log2 fold change: -0.048
saracatinib
  log2 fold change: 0.02
sotrastaurin
  log2 fold change: 0
alvocidib
  log2 fold change: -0.113
Tubastatin A
  log2 fold change: 0.335
[5]
  log2 fold change: 0.101
[6]
  log2 fold change: 0.884 (active)
[9]
  log2 fold change: 0.132

## ATE1 (UniProt O95260)
UniProt O95260, sequence (O95260 whole entry, looked up): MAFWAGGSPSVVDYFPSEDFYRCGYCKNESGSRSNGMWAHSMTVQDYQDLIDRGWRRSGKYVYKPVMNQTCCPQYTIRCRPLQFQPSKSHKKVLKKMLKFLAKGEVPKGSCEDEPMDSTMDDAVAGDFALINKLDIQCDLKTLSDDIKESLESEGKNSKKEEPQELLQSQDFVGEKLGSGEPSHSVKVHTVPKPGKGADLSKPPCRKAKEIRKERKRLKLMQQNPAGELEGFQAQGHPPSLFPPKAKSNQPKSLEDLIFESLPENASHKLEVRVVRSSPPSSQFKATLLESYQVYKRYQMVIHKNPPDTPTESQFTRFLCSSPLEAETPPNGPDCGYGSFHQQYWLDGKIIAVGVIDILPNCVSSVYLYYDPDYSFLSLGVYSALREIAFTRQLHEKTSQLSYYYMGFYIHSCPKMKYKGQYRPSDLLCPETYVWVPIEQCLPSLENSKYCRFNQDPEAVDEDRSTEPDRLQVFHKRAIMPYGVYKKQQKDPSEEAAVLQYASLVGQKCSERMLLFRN
[8]
  log2 fold change: 0.061
barasertib
  log2 fold change: -0.051
volasertib
  log2 fold change: 0.002
[3]
  log2 fold change: 0.082
[4]
  log2 fold change: 0.003
sotrastaurin
  log2 fold change: 0.021
alvocidib
  log2 fold change: -0.024
[9]
  log2 fold change: 0.044

## BRAF, A0A2R8Y8E0
vemurafenib
  log2 fold change: 1.34
[1]
  log2 fold change: -0.287
defactinib
  log2 fold change: -0.029
encorafenib
  log2 fold change: 1.3
[7]
  log2 fold change: 0.076

## CDAN1 (UniProt H3BPZ6)
sotrastaurin
  log2 fold change: 0.175

## CASP7 isoform 3 (UniProt P55210)
[8]
  log2 fold change: -0.117
barasertib
  log2 fold change: 0.059
[1]
  log2 fold change: -0.148
volasertib
  log2 fold change: -0.049
[2]
  log2 fold change: -0.119
saracatinib
  log2 fold change: 0.056
sotrastaurin
  log2 fold change: -0.091
Tubastatin A
  log2 fold change: -0.051
[5]
  log2 fold change: -0.016
[6]
  log2 fold change: -0.059
encorafenib
  log2 fold change: 0.16
[7]
  log2 fold change: 0.379 (active)
alisertib
  log2 fold change: -0.058
[9]
  log2 fold change: 0.079
gefitinib
  log2 fold change: 0.108

## CDK11A (UniProt Q9UQ88)
UniProt Q9UQ88, sequence (Q9UQ88 whole entry, looked up): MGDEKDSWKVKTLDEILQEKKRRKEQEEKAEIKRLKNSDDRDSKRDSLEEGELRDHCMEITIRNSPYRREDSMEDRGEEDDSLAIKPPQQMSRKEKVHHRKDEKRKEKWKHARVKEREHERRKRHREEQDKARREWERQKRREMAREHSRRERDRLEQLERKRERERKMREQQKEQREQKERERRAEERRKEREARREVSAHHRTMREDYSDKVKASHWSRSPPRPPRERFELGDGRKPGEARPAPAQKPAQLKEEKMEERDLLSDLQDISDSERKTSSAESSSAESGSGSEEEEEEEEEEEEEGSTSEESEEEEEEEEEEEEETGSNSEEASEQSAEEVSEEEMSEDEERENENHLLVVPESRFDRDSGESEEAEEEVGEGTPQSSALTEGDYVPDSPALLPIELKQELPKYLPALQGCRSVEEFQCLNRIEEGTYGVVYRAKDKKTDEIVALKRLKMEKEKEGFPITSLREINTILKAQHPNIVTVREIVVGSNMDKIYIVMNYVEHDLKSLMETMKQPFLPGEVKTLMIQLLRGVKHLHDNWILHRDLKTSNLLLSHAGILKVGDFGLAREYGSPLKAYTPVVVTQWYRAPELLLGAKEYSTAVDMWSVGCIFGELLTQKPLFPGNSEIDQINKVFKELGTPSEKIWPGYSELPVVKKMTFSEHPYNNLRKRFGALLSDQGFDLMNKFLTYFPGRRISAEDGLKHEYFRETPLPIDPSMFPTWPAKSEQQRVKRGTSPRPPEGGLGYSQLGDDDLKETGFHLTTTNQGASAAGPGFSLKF
[8]
  log2 fold change: -0.019
barasertib
  log2 fold change: 0.029
volasertib
  log2 fold change: -0.135
[2]
  log2 fold change: 0.047
[3]
  log2 fold change: 0.127
[4]
  log2 fold change: -0.099
saracatinib
  log2 fold change: -0.069
sotrastaurin
  log2 fold change: -0.026
alvocidib
  log2 fold change: 0.077
Tubastatin A
  log2 fold change: -0.172
[5]
  log2 fold change: -0.011
[6]
  log2 fold change: 0.023
alisertib
  log2 fold change: -0.023
[9]
  log2 fold change: -0.037
gefitinib
  log2 fold change: 0

## CAD (UniProt H7BZB3)
vemurafenib
  log2 fold change: -0.063
[1]
  log2 fold change: 0.144
[3]
  log2 fold change: -0.02
[4]
  log2 fold change: -0.027
alvocidib
  log2 fold change: 0.005
[5]
  log2 fold change: 0.28
defactinib
  log2 fold change: 0.036
encorafenib
  log2 fold change: 0.113
[7]
  log2 fold change: 0.059

## CCP110 (UniProt O43303)
UniProt O43303, sequence (O43303 whole entry, looked up): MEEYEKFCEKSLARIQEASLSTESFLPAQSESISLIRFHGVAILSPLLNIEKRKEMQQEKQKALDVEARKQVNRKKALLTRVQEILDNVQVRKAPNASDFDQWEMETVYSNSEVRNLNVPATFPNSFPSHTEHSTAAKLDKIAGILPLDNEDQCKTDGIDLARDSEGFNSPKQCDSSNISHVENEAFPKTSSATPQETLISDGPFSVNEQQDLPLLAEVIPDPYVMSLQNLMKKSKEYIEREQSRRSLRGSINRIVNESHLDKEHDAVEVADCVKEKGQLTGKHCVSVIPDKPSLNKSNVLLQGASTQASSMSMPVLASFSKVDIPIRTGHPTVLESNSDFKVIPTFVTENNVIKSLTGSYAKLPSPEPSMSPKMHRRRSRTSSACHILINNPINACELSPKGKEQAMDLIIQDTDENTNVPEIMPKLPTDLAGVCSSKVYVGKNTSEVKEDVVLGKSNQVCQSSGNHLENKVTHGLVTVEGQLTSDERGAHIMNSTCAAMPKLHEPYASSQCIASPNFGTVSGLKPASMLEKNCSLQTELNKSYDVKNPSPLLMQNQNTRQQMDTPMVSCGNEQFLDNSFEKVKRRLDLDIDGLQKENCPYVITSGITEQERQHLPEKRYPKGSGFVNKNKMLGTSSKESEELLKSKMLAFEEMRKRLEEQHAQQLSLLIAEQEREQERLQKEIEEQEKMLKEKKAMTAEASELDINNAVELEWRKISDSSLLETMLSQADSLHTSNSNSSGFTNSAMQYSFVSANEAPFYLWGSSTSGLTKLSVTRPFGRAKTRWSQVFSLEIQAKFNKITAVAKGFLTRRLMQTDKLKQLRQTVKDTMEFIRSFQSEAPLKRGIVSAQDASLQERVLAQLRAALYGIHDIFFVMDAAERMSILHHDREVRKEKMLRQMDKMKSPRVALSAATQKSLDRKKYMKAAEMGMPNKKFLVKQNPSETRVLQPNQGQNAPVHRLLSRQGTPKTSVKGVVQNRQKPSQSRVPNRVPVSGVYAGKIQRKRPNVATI
vemurafenib
  log2 fold change: -0.202
barasertib
  log2 fold change: 0.07
[1]
  log2 fold change: -0.141
[2]
  log2 fold change: -0.022
saracatinib
  log2 fold change: -0.06
sotrastaurin
  log2 fold change: 0.005
Tubastatin A
  log2 fold change: -0.045
[5]
  log2 fold change: -0.115
defactinib
  log2 fold change: 0.181
[6]
  log2 fold change: 0.008
encorafenib
  log2 fold change: 0.075
[7]
  log2 fold change: 0.125

## C9orf72 (UniProt Q96LT7)
UniProt Q96LT7, sequence (Q96LT7 whole entry, looked up): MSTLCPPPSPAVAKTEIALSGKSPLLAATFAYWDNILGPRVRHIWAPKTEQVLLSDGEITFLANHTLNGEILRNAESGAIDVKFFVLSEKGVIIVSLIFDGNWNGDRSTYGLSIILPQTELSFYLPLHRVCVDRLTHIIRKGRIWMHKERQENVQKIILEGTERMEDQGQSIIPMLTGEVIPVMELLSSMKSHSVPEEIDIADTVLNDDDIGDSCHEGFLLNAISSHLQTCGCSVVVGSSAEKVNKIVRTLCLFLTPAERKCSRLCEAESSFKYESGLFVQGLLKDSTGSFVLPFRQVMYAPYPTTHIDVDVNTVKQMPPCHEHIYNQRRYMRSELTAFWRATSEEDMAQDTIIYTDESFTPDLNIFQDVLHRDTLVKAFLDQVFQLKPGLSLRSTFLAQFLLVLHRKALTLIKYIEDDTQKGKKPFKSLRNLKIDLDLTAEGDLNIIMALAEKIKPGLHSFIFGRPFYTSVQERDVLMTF
[8]
  log2 fold change: -0.03
barasertib
  log2 fold change: -0.091
[1]
  log2 fold change: 0.034
volasertib
  log2 fold change: 0.088
[2]
  log2 fold change: 0.022
[3]
  log2 fold change: -0.065
[4]
  log2 fold change: -0.015
saracatinib
  log2 fold change: 0.082
sotrastaurin
  log2 fold change: 0.011
alvocidib
  log2 fold change: 0.001
Tubastatin A
  log2 fold change: 0
[5]
  log2 fold change: -0.036
[6]
  log2 fold change: 0.058
encorafenib
  log2 fold change: 0.125
[7]
  log2 fold change: 0.259 (active)
alisertib
  log2 fold change: 0.014
[9]
  log2 fold change: 0.102
gefitinib
  log2 fold change: -0.106

## CCDC130 (UniProt P13994)
barasertib
  log2 fold change: 0.045
[1]
  log2 fold change: 0.036
[2]
  log2 fold change: -0.027
sotrastaurin
  log2 fold change: 0.147
Tubastatin A
  log2 fold change: -0.066
[5]
  log2 fold change: -0.275
encorafenib
  log2 fold change: -0.015
[7]
  log2 fold change: 0.09

## CAPNS1 (UniProt U3KPR7)
[8]
  log2 fold change: -0.125
barasertib
  log2 fold change: 0.424
volasertib
  log2 fold change: -0.01
alisertib
  log2 fold change: -0.069
[9]
  log2 fold change: 0.024
gefitinib
  log2 fold change: 0.165

## ATXN2 (UniProt F8WB06)
saracatinib
  log2 fold change: -0.088
[6]
  log2 fold change: -0.09

## CEP152 (UniProt O94986)
vemurafenib
  log2 fold change: 0.031
barasertib
  log2 fold change: 0.106
[1]
  log2 fold change: 0.25
[2]
  log2 fold change: 0.008
[3]
  log2 fold change: -0.009
[4]
  log2 fold change: 0.272
saracatinib
  log2 fold change: 0.051
sotrastaurin
  log2 fold change: -0.039
alvocidib
  log2 fold change: -0.077
Tubastatin A
  log2 fold change: -0.061
[5]
  log2 fold change: 0.019
defactinib
  log2 fold change: 0.019
[6]
  log2 fold change: 0.182
encorafenib
  log2 fold change: -0.064
[7]
  log2 fold change: 0.04
alisertib
  log2 fold change: -0.007
gefitinib
  log2 fold change: 0.008

## BUD13 (UniProt Q9BRD0)
UniProt Q9BRD0, sequence (Q9BRD0 whole entry, looked up): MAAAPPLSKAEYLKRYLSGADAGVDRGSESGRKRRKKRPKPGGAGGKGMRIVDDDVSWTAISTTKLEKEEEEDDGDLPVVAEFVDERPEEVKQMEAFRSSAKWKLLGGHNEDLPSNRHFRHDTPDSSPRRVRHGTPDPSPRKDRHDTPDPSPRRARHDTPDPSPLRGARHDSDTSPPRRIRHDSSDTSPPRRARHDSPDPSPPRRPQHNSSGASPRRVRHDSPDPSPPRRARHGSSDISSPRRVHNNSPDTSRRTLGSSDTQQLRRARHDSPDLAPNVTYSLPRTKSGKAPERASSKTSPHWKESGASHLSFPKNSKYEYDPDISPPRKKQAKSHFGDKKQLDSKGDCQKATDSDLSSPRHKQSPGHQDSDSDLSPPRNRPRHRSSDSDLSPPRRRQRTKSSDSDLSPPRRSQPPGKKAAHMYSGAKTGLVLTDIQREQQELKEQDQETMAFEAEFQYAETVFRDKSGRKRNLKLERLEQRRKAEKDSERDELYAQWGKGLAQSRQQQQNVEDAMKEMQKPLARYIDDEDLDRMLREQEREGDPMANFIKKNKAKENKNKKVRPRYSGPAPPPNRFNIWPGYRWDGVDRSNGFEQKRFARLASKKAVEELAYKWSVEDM
barasertib
  log2 fold change: 0.092
[1]
  log2 fold change: -0.07
[2]
  log2 fold change: -0.037
[3]
  log2 fold change: 0.076
[4]
  log2 fold change: -0.064
saracatinib
  log2 fold change: 0.096
sotrastaurin
  log2 fold change: 0.025
alvocidib
  log2 fold change: 0.033
Tubastatin A
  log2 fold change: -0.015
[5]
  log2 fold change: -0.022
[6]
  log2 fold change: 0.068
encorafenib
  log2 fold change: 0.007
[7]
  log2 fold change: 0.004
alisertib
  log2 fold change: 0.017
gefitinib
  log2 fold change: 0.108

## CCND3 (UniProt P30281)
barasertib
  log2 fold change: 0.014
[1]
  log2 fold change: -0.056
[2]
  log2 fold change: -0.112
[3]
  log2 fold change: -0.116
[4]
  log2 fold change: 0.075
saracatinib
  log2 fold change: 0.086
sotrastaurin
  log2 fold change: 0.016
alvocidib
  log2 fold change: 0.144
Tubastatin A
  log2 fold change: -0.001
[5]
  log2 fold change: 0.024
[6]
  log2 fold change: 0.037
encorafenib
  log2 fold change: 0.081
[7]
  log2 fold change: -0.128
alisertib
  log2 fold change: 0.073
gefitinib
  log2 fold change: 0.201
